From ChEMBL document CHEMBL1961873, “Compounds: GSK PKIS; Assays: Nanosyn kinase panel” (2012)

Legend:
[1] = target: High affinity nerve growth factor receptor (Homo sapiens) (UniProt P04629); settings: at 1 µM;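 further: each value is the mean percent inhibition of TRKA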
[2] = target: BDNF/NT-3 growth factors receptor (Homo sapiens) (UniProt Q16620); settings: at 0.1 µM
[3] = target: BDNF/NT-3 growth factors receptor (Homo sapiens) (UniProt Q16620); settings: at 1 µM
[4] = target: NT-3 growth factor receptor (Homo sapiens) (UniProt Q16288); settings: at 0.1 µM
Chain of NT-3 growth factor receptor (Homo sapiens) (Q16288 32-839 limits assumed): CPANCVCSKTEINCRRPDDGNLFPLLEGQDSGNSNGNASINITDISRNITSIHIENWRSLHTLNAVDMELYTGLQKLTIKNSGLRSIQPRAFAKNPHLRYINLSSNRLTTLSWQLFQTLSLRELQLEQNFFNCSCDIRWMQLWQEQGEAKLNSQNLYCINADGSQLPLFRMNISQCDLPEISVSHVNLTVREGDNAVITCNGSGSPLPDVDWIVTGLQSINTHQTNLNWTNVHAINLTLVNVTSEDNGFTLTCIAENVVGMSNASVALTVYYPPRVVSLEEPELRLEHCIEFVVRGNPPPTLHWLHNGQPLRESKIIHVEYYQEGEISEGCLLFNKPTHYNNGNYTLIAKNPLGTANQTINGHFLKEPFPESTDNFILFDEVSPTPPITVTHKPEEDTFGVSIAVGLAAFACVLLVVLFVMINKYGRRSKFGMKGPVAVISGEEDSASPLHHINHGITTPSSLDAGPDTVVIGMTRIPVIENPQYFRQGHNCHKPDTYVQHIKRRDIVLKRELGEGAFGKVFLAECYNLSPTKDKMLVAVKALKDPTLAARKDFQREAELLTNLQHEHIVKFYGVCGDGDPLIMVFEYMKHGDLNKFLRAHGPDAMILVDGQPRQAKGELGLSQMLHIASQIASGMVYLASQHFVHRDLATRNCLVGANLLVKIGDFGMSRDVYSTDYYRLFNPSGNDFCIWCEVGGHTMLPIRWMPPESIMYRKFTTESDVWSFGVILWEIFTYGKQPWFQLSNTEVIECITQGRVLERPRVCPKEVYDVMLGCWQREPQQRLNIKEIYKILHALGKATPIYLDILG

[5] = target: NT-3 growth factor receptor (Homo sapiens) (UniProt Q16288); settings: at 1 µM
[6] = target: T1, Tyrosine-protein kinase TXK (Homo sapiens) (UniProt P42681); settings: at 0.1 µM
T1 sequence (whole entry): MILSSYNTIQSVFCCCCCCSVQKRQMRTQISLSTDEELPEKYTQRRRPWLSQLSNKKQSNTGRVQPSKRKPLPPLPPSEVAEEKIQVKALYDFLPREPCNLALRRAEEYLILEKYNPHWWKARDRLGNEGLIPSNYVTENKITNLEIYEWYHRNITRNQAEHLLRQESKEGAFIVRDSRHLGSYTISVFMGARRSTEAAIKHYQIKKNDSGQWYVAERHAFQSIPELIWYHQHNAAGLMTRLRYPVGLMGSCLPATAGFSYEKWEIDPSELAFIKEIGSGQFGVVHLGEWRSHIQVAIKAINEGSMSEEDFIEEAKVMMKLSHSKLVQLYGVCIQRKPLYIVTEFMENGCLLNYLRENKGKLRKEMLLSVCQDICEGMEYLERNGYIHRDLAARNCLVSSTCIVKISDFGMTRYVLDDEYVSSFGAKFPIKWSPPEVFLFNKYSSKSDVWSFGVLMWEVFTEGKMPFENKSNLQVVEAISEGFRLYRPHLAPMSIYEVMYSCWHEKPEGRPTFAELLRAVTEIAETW

[7] = target: T1, Tyrosine-protein kinase TXK (Homo sapiens); settings: at 1 µM
[8] = target: Non-receptor tyrosine-protein kinase TYK2 (Homo sapiens) (UniProt P29597); settings: at 0.1 µM;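 further: each value is a mean of the inhibition readings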
Chain of Non-receptor tyrosine-protein kinase TYK2 (Homo sapiens) (P29597 whole entry): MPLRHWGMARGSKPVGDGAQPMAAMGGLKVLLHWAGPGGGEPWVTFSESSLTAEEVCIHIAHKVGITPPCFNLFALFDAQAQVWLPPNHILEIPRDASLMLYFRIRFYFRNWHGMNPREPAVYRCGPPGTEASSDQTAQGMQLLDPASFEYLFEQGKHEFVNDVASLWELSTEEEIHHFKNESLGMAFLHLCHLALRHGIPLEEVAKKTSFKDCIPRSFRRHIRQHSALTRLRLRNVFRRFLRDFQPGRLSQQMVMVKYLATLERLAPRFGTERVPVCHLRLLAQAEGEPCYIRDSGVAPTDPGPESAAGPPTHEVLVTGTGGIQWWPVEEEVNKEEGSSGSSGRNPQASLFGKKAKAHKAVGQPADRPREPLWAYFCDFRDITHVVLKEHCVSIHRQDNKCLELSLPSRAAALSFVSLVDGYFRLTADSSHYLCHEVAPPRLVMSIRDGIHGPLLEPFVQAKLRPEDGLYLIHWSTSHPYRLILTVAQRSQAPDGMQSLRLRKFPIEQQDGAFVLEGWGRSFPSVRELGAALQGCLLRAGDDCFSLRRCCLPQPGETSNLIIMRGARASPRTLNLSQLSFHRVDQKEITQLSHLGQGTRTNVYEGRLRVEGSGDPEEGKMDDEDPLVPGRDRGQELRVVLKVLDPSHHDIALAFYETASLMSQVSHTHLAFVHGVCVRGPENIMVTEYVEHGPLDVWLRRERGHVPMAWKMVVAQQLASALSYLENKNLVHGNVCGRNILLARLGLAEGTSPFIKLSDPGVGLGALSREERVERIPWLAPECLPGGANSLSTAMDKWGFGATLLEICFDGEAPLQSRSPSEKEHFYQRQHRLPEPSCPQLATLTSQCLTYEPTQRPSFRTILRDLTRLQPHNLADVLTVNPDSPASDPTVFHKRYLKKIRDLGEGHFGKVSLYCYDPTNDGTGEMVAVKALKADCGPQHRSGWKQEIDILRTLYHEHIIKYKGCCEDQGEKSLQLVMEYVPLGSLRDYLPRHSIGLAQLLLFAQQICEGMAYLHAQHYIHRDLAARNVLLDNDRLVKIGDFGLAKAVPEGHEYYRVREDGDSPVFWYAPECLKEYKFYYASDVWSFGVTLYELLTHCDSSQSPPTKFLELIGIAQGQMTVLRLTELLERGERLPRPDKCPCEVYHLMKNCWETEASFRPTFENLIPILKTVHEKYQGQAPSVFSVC

[9] = target: T2, Dual specificity protein kinase TTK (Homo sapiens) (UniProt P33981); settings: at 1 µM;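 further: reported figures are mean TTK inhibition at 1 µM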
T2 sequence (whole entry): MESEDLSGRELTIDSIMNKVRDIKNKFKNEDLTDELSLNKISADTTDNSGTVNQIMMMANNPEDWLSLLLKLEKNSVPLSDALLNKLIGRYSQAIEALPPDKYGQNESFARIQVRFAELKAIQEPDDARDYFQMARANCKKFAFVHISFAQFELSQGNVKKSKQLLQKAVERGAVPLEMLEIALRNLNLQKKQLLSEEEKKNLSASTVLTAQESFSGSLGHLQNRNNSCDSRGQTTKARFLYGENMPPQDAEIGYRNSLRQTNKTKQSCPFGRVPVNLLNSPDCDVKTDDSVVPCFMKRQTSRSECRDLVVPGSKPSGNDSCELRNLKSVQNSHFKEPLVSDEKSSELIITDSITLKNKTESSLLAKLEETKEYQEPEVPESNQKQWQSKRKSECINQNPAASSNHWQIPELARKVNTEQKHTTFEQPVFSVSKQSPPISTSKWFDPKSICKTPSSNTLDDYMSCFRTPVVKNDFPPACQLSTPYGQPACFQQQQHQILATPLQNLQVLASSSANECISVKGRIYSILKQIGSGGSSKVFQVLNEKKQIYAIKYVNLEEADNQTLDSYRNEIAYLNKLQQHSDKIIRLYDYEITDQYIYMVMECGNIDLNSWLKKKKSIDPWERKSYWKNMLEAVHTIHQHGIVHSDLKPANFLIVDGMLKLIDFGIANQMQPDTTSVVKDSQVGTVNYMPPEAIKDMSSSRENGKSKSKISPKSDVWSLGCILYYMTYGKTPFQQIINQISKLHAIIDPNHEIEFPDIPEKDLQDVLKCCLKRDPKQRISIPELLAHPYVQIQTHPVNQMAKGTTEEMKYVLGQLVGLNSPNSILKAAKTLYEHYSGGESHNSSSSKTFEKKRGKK

[10] = target: T3, Aurora kinase A (Homo sapiens) (UniProt O14965); settings: at 0.1 µM
T3 sequence (whole entry): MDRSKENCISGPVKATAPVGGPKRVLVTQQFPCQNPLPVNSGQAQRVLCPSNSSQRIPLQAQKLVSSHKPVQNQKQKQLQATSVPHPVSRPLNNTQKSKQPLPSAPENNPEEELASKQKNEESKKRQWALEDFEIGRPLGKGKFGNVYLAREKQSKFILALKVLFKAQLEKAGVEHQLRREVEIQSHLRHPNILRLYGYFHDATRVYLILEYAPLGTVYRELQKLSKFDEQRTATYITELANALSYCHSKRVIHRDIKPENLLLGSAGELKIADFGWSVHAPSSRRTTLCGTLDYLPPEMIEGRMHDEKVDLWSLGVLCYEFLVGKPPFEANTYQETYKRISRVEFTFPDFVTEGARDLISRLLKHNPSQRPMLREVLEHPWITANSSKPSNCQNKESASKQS

[11] = target: T3, Aurora kinase A (Homo sapiens); settings: at 1 µM
[12] = target: Aurora kinase B (Homo sapiens) (UniProt Q96GD4); settings: at 0.1 µM
Chain of Aurora kinase B (Homo sapiens) (Q96GD4 whole entry): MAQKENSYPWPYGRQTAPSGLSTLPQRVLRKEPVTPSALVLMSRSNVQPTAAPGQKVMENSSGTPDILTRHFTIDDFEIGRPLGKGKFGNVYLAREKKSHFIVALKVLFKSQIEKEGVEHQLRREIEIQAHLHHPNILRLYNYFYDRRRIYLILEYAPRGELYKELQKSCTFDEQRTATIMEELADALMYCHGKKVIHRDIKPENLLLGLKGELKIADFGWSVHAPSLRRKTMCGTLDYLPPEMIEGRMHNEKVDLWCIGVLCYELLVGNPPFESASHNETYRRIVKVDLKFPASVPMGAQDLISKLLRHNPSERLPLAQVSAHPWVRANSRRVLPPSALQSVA

[13] = target: Aurora kinase B (Homo sapiens) (UniProt Q96GD4); settings: at 1 µM
[14] = target: T4, Aurora kinase C (Homo sapiens) (UniProt Q9UQB9); settings: at 0.1 µM
T4 sequence (whole entry): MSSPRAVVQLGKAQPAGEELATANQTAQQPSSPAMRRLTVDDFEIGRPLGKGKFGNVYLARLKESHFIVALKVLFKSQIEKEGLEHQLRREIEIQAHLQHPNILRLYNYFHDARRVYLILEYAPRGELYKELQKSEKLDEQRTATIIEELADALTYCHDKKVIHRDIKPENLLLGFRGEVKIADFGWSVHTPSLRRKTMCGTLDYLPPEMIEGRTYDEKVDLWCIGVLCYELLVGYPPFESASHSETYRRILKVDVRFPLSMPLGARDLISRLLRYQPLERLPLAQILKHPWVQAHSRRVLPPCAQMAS

[15] = target: T4, Aurora kinase C (Homo sapiens); settings: at 1 µM
[16] = target: Serine/threonine-protein kinase 10 (Homo sapiens) (UniProt O94804); settings: at 0.1 µM
Chain of Serine/threonine-protein kinase 10 (Homo sapiens) (O94804 whole entry, looked up): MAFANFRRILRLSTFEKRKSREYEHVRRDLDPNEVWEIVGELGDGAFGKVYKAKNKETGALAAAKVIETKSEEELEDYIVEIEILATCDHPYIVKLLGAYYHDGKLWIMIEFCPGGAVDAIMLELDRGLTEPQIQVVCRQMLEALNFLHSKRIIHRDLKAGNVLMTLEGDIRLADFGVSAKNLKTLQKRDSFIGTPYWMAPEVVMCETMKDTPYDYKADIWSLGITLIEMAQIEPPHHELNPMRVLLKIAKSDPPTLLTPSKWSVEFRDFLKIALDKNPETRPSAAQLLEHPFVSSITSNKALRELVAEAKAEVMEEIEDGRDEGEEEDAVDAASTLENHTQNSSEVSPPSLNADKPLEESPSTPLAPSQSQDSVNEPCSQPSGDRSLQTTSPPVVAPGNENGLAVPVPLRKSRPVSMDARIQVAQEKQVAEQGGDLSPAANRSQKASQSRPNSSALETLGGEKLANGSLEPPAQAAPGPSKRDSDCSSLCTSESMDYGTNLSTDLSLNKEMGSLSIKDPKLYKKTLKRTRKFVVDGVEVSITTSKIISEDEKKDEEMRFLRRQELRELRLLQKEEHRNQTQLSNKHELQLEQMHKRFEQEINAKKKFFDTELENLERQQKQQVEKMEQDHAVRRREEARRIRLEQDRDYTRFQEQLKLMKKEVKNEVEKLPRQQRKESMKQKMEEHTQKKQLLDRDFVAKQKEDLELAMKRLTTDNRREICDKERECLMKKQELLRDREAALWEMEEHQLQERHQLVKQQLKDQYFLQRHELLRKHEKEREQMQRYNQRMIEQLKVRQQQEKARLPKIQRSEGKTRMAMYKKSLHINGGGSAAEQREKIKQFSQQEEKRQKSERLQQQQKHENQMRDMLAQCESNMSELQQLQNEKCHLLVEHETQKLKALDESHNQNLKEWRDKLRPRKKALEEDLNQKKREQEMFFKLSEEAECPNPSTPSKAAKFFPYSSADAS

[17] = target: Serine/threonine-protein kinase 10 (Homo sapiens) (UniProt O94804); settings: at 1 µM
[18] = target: T5, Mitogen-activated protein kinase kinase kinase kinase 2 (Homo sapiens) (UniProt Q12851); settings: at 0.1 µM
T5 sequence (whole entry): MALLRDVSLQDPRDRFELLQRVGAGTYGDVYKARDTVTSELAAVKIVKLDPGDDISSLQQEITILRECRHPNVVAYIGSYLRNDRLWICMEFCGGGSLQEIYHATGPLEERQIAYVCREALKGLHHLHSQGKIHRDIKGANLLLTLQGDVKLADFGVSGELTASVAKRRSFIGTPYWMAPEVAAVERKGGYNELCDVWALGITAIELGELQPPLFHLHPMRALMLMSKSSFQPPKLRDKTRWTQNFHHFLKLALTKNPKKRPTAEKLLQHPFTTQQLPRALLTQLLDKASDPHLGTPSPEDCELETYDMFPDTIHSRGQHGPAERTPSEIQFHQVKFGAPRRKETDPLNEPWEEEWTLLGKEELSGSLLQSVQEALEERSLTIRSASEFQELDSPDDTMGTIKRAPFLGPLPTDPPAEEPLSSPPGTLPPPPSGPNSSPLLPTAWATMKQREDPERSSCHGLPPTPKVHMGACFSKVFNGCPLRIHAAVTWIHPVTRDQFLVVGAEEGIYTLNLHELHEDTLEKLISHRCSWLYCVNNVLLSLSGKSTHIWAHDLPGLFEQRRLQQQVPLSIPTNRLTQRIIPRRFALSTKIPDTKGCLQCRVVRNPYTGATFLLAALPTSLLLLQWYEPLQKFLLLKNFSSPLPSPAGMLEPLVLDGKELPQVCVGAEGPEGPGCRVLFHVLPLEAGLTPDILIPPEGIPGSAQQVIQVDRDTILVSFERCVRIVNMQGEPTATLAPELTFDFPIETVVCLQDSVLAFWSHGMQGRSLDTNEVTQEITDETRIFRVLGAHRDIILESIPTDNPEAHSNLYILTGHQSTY

[19] = target: T5, Mitogen-activated protein kinase kinase kinase kinase 2 (Homo sapiens); settings: at 1 µM
[20] = target: Mitogen-activated protein kinase kinase kinase kinase 4 (Homo sapiens) (UniProt O95819); settings: at 0.1 µM

Chain of BDNF/NT-3 growth factors receptor (Homo sapiens) (Q16620 32-822 limits assumed): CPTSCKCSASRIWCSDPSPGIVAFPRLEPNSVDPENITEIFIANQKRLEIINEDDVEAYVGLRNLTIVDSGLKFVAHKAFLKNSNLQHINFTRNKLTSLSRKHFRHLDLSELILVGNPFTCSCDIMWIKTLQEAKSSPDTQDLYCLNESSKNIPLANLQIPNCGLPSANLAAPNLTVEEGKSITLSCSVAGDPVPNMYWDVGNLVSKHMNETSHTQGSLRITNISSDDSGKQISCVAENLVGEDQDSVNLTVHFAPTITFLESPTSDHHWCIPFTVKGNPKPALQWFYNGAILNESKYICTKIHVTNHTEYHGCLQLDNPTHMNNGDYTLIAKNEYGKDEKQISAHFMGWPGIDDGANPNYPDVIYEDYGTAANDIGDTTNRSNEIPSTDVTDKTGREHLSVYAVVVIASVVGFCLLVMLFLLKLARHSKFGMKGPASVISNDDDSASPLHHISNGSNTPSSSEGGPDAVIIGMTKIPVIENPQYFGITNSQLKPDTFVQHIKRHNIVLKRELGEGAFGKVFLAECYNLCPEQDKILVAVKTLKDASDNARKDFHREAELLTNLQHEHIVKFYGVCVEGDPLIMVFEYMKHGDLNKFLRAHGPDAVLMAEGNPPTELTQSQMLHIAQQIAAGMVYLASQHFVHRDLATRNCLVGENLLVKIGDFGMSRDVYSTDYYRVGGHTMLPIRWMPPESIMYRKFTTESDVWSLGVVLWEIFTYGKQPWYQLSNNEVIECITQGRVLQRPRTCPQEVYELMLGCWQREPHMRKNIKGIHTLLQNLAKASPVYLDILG
Chain of High affinity nerve growth factor receptor (Homo sapiens) (P04629 33-796 limits assumed): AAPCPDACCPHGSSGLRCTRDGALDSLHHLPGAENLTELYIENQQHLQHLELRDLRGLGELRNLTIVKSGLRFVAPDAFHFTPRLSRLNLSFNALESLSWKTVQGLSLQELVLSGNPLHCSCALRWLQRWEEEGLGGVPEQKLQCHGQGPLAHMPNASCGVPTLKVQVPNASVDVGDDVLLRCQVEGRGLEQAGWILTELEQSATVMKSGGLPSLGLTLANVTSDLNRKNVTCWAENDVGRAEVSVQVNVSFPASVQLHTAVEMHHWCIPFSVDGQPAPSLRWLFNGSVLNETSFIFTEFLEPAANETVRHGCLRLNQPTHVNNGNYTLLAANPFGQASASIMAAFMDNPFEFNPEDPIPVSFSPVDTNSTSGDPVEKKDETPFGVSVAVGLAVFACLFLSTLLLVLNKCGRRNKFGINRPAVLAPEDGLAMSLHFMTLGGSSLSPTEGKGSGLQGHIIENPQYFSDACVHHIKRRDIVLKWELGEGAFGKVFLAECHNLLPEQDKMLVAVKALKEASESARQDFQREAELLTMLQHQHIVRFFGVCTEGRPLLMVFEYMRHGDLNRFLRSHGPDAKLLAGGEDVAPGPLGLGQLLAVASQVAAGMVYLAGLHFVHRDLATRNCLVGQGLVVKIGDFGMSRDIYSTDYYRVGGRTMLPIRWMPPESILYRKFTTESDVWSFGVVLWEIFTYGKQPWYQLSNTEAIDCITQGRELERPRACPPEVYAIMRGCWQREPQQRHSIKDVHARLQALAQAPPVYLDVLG

Compound	inhibition [1]	inhibition [2]	inhibition [3]	inhibition [4]	inhibition [5]	inhibition [6]	inhibition [7]	inhibition [8]	inhibition [9]	inhibition [10]	inhibition [11]	inhibition [12]	inhibition [13]	inhibition [14]	inhibition [15]	inhibition [16]	inhibition [17]	inhibition [18]	inhibition [19]	inhibition [20]
C#Cc1cccc(Nc2ncnc3ccc(OCCCCNCCS(C)(=O)=O)cc23)c1	1.9%	3.91%	2.28%	3.6%	4.94%	5.2%	7.94%	-6.6%	9.83%	-1.65%	-0.05%	-2.61%	2.47%	-2.83%	-5.69%	23.4%	75.4%	1.44%	5.3%	5.65%
COc1cc(Nc2ncc3c(C)nc(-c4cccc(C(F)(F)F)c4)n3n2)cc(OC)c1OC	7.83%	4.54%	16.5%	4.76%	11%	3.45%	16.6%	-1.61%	14.4%	2.65%	36.2%	4.06%	14.4%	1.2%	11.3%	6.36%	12.5%	-0.1%	7.98%	11.3%
COc1cc(C)c(N(C)C(=O)CN(C)C)cc1Nc1nc(Nc2cccc(F)c2C(N)=O)c2cc[nH]c2n1	1.31%	0.94%	-2.87%	1.87%	-1.19%	-1.41%	-0.09%	0.02%	25.7%	-0.3%	-1.19%	-3.04%	-0.55%	-3.75%	4.56%	1.37%	2.05%	2.17%	3.67%	0.4%
CN(C)CCCNc1nccc(-c2c(-c3ccc(F)cc3)nn3cc(C(F)(F)F)ccc23)n1	2.77%	4.65%	0.51%	2.89%	2.21%	-0.89%	0.21%	-7.47%	8.76%	-2.9%	6.4%	0.91%	6.92%	-1.31%	-0.03%	2.34%	7.46%	4.09%	7.36%	5.21%
CS(=O)(=O)CCNCc1cc(-c2cc3c(Nc4ccc(OCc5cccc(F)c5)c(Cl)c4)ncnc3s2)cs1	7.01%	3.47%	5.03%	5.13%	3.52%	7.43%	6.57%	-4.26%	9.22%	4.18%	4.87%	5.13%	9.34%	3.65%	8.71%	9.33%	12.9%	0.39%	3.81%	4.31%
CCc1nccc2c1nc(-c1nonc1N)n2CC		3.6%	-1.57%	0.15%	-0.85%	3.63%	7.06%	1.46%	2.94%	2.35%	11.2%	1.28%	5.03%	0.67%	5.21%	-0.01%	3.09%	2.12%	2.26%	2.56%
FC(F)(F)c1cccc(Nc2nccc(-c3cnn4nc(-c5ccccc5)ccc34)n2)c1	-0.33%	0.37%	3.54%	-0.78%	3.9%	-1.01%	5.95%	-2.57%	6.07%	0.08%	3.33%	2.71%	8.1%	1.82%	10.2%	3.86%	5.68%	0.58%	2.4%	2.1%
Fc1ccc(-c2c(-c3ccncc3)nc3n2CCS3)cc1	-0.43%	1.79%	-0.01%	3.54%	1.8%	-1.56%	0.44%	-0.68%	4.17%	-2.71%	2.75%	-0.21%	1.83%	-4.05%	-8.58%	-1.08%	7.95%	1.02%	3.03%	4.23%
c1ccc(Oc2ccc(Nc3ncc(-c4ccccc4)o3)cc2)cc1	3.28%	0.87%	2.96%	0.46%	1.12%	1.51%	3.57%	-0.13%	5.67%	1.36%	10.2%	2.17%	7.16%	0.67%	-1.26%	0.49%	2.71%	1.08%	1.62%	3.28%
Cc1ccc(NC(=O)c2ccoc2)cc1-c1ccc(C(=O)NCC2CC2)cc1	1.15%	2.58%	1.82%	2.37%	0.07%	-0.38%	2.18%	-3.59%	4.41%	2.28%	2.57%	1.19%	4.85%	1.82%	1%	2.73%	5.18%	-0.94%	0.39%	0.77%
COc1cc(Nc2ncc3c(C)nc(-c4cccc(Oc5ccccc5)c4)n3n2)cc(OC)c1OC	1.05%	0.27%	1.55%	1.86%	2.38%	2.38%	4.09%	-0.63%	14.8%	2.19%	44.4%	2%	15.8%	1.04%	30.1%	1.18%	1.99%	1.28%	4.18%	1.36%
NC(=O)c1cc(-c2ccncc2)cc(-c2ccccc2)c1N	1.84%	2.94%	3.86%	3.19%	4.68%	45%	76.1%	-3.77%	10.8%	2.73%	6.63%	3.91%	4.94%	1.71%	5.08%	6.67%	9.99%	0.27%	0.97%	11.9%
CCS(=O)(=O)c1ccc(OC)c(Nc2ncc(-c3cccc(-c4ccccc4F)c3)o2)c1	26%	7.74%	39.2%	7.3%	39.5%	5.11%	31.2%	1.51%	3.52%	0.79%	15%	3.23%	3.48%	0.45%	-0.17%	2.05%	15.4%	1.69%	2.38%	2.34%
Nc1nccc(-c2c(-c3ccc(F)cc3)ncn2C2CCC(O)CC2)n1 (centres undefined)	-0.08%	1.41%	5.91%	2%	11.3%	1.58%	19.2%	-2.03%	-0.22%	-2.33%	22%	-3.41%	4.15%	-1.77%	-2.2%	-0.75%	9.11%	2.53%	16.2%	9.24%
COc1ccc(-c2ccc3c(NC(=O)C4CC4)n[nH]c3n2)cc1	2.48%	1.11%	5.12%	-0.49%	5.04%	2.08%	2.53%	0.27%	8.48%	1.67%	9.18%	3.59%	5.77%	-5.01%	8.55%	4.51%	8.53%	1.22%	0.37%	5.28%
